Assay results: PubChem BioAssay AID1259418 (Broad Institute, 2018)
Among all 3,400 compounds or so, about 840 (25%) were called active. Roughly 11% stayed inconclusive and do not appear here. A selection follows. Entries with a potency or affinity are not part of this list. A number with no mark means an inactive call.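 Rule for the calls: active = fitted half-maximal concentration of signal decrease at or below twice the sample's top tested concentration; inconclusive = flat curve between -70 and -30 percent, or poor fit; inactive = flat within 30 percent, signal rise, or potency above limit.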

assay: inhibitors of Toxoplasma growth in IFN-γ-primed HeLa – cell-based, ME49Luc, luciferase, 72 h, dose response (AID 1259418); details: T. gondii ME49Luc in IFN-y HeLa, active compounds read low, -100% = high-dose IFN-γ control wells; at 19.5 µM unless noted

| SMILES | max activity |
| --- | --- |
| Cc1ccc(C)c(-c2coc(-c3ccc(NC(=O)Nc4ccc5c(c4)OCCO5)cc3)n2)c1 | 196% [at 5 µM] |
| CCc1nc(OCC(=O)Nc2ccc(OC)cc2OC)c2ccccc2n1 | -16.2% [at 0.35 µM] |
| CCOC(=O)CSC1=Nc2ccccc2C2=NC(CC(=O)NCc3ccccc3)C(=O)N12 (configuration not stated) | -17% [at 0.16 µM] |
| CCOc1ccccc1-c1noc(-c2nnn(Cc3nc(-c4cccc(C)c4)oc3C)c2C)n1 | -4.72% [at 5 µM] |
| N#C[C@@H]1[C@H](c2ccc(C#Cc3cccc(F)c3)cc2)[C@H](CO)N1C(=O)C1CCOCC1 | 26.4% [at 10 µM] |
| N#C[C@H]1[C@H](c2ccc(C#Cc3cccc(F)c3)cc2)[C@@H](CO)N1C(=O)C1CCOCC1 | 33.1% |
| COc1cccc(-c2nc3c(s2)CN(C(=O)NC2CCCCC2)CC3)c1 | -6.7% |
| COc1ccc(-c2nc(Cn3nnc(-c4nc(-c5cccs5)no4)c3C)c(C)o2)cc1 | 7.54% [at 0.16 µM] |
| COc1ccc(-c2nc(Cn3nnc(-c4nc(-c5ccc(C)cc5)no4)c3C)c(C)o2)cc1 | 4.22% [at 0.16 µM] |
| Cc1ccc(-c2noc(-c3nnn(Cc4nc(-c5cccc(C)c5)oc4C)c3C)n2)cc1 | 7.12% [at 0.68 µM] |
| CCOc1ccccc1-c1noc(-c2nnn(Cc3nc(-c4ccc(C)cc4)oc3C)c2C)n1 | -5.47% [at 1.35 µM] |
| Cc1ccc(-c2noc(-c3nnn(Cc4nc(-c5ccc(C)cc5)oc4C)c3C)n2)cc1 | 8.64% |
| COc1ccc(-c2nc(Cn3nnc(-c4nc(-c5ccccc5OC)no4)c3C)c(C)o2)cc1 | -5.44% [at 1.35 µM] |
| Cc1cccc(-c2nc(Cn3nnc(-c4nc(-c5ccccc5)no4)c3C)c(C)o2)c1 | 4.79% [at 0.68 µM] |
| COc1ccc(-c2nc(Cn3nnc(-c4nc(-c5cc(OC)cc(OC)c5)no4)c3C)c(C)o2)cc1 | 4.11% [at 0.35 µM] |
| CN(C)C(=O)c1ccc2nnc3ncn(Cc4ccccc4)c3c2c1 | -17.6% [at 10 µM] |
| COc1ccc(CCNc2nc(SCc3ccc(Cl)cc3)nc3ccccc23)cc1OC | 9.35% [at 1.35 µM] |
| COc1nc2c(c(C)nn2-c2ccccc2)c(C)c1CCC(=O)NCCc1c[nH]c2ccccc12 | 7.44% |
| O=C(Nc1c(C(=O)N2CCCC2)[nH]c2ccccc12)c1ccc(Cl)cc1 | 30.4% [at 10 µM] |
| O=C(CCC1N=C2c3ccccc3N=C(SCc3cc(=O)n4ccccc4n3)N2C1=O)NCc1ccco1 (configuration not stated) | 26.1% [at 1.35 µM] |
| CCc1nc(OCC(=O)Nc2cc(OC)ccc2OC)c2ccccc2n1 | -25% [at 2.6 µM] |
| Cc1ccc(C)c(-c2coc(-c3ccc(NC(=O)C4CCCCC4)cc3)n2)c1 | 10.4% [at 10 µM] |
| Cc1ccc(-c2nc(Cn3nnc(-c4nc(-c5ccccc5C)no4)c3C)c(C)o2)cc1 | 15.4% [at 0.16 µM] |
| Cc1nc(CCNC(=O)C2CCN(S(=O)(=O)c3ccc(Cl)s3)CC2)cs1 | -9.13% |

| SMILES | max activity |
| --- | --- |
| Cc1ccc(CNC2=NCCNC23CCN(S(=O)(=O)c2cccs2)CC3)cc1 | 17.3% [at 10 µM] |
| Cc1cccc(CNC2=NCCNC23CCN(S(=O)(=O)c2cccs2)CC3)c1 | 13.8% |
| O=S(=O)(c1cccs1)N1CCC2(CC1)NCCN=C2NCc1cc(F)cc(F)c1 | 10.2% [at 0.16 µM] |
| O=S(=O)(c1cccs1)N1CCC2(CC1)NCCN=C2NCc1ccc(F)c(Cl)c1 | -41.7% |
| CCCC(=O)Nc1ccc(-c2nc(-c3ccccc3)co2)cc1 | 72.8% [at 10 µM] |
| O=C(NCCc1csc(-c2ccccc2)n1)C1CCN(S(=O)(=O)c2cccs2)CC1 | 11.2% [at 0.16 µM] |
| Cc1cc(C)cc(S(=O)(=O)N2CCC(C(=O)NCCc3csc(-c4ccccc4)n3)CC2)c1 | 16.8% [at 10 µM] |
| Cc1ccc(S(=O)(=O)N2CCC(C(=O)NCCc3csc(-c4ccccc4)n3)CC2)cc1 | 5.41% [at 5 µM] |
| CCOc1ccc(S(=O)(=O)N2CCC(C(=O)NCCc3csc(-c4ccccc4)n3)CC2)cc1 | 21.5% [at 5 µM] |
| Cc1nc(CCNC(=O)C2CCN(S(=O)(=O)c3ccc(CC(C)C)cc3)CC2)cs1 | -7.19% [at 1.35 µM] |
| O=C(NCCc1csc(-c2ccccc2)n1)C1CCN(S(=O)(=O)c2cccc(F)c2)CC1 | 8.1% [at 5 µM] |
| Cc1nc(CCNC(=O)C2CCN(S(=O)(=O)c3ccc(Cl)cc3)CC2)cs1 | -9.1% [at 0.35 µM] |
| O=C(NCCc1csc(-c2ccccc2)n1)C1CCN(S(=O)(=O)c2ccccc2)CC1 | 11.6% [at 10 µM] |
| COC(=O)c1sccc1S(=O)(=O)N[C@@H]1CC[C@@H](N)C1 | 17.5% |
| CCc1c(C)sc2c1CCN(Cc1nc(-c3cccc(Cl)c3)oc1C)C2c1ccccc1 (configuration not stated) | 7.75% [at 0.68 µM] |
| COc1cccc(-c2nc3c(s2)CN(S(=O)(=O)c2ccc(CC(C)C)cc2)CC3)c1 | 8.23% [at 2.6 µM] |
| CCc1ccccc1Nc1nc(-c2ccc(OC)cc2)nc2ccccc12 | -9.45% [at 0.16 µM] |
| COc1ccccc1-c1nc(Cn2nnc(-c3nc(-c4ccccc4)no3)c2C)c(C)o1 | -9.24% [at 1.35 µM] |
| Cc1cccc(C2=NC3(CCN(Cc4ccccc4C)CC3)NC2=O)c1 | 12% [at 0.16 µM] |
| O=C(Cc1ccc(F)cc1)Nc1ccc(-c2nc(-c3ccccc3)co2)cc1 | 4.13% [at 5 µM] |
| COc1ccc(-c2nc(Nc3ccc(C)cc3Cl)c3ccccc3n2)cc1 | -11.8% [at 2.6 µM] |
| NC(=O)C1(N2CCCCC2)CCN(c2ncc(NC(=O)c3ccccc3F)cc2C(=O)O)CC1 | 15.7% [at 2.6 µM] |
| CCCc1ccc(S(=O)(=O)N2CCc3nc(-c4cccc(OC)c4)sc3C2)cc1 | -6.99% [at 2.6 µM] |
| COc1cc(OC)cc(C(=O)N2CCC3(CC2)Nc2ccc(C)c(C)c2-n2cccc23)c1 | -13.1% [at 0.35 µM] |

| SMILES | max activity |
| --- | --- |
| COc1cccc(CC(=O)N2CCC(C(=O)NCCc3csc(-c4ccccc4)n3)CC2)c1 | 8.89% [at 10 µM] |
| O=C(NCCc1csc(-c2ccccc2)n1)C1CCN(C(=O)Cc2ccc(Cl)cc2)CC1 | 8.14% |
| COc1ccc(-c2nc3c([nH]2)c(=O)n(C)c(=O)n3C)cc1OC | 40.8% [at 0.35 µM] |
| Cc1ccc(CCNC(=O)CCC2Nc3c4ccccc4nc(=S)n3C2=O)cc1 (configuration not stated) | 13.4% [at 10 µM] |
| CN(C)CC(=O)N1C[C@@H]2N[C@H](C1)C2c1ccc(C2=CCCCC2)cc1 (some centres not stated) | 18.8% [at 9 µM] |
| COc1cccc(S(=O)(=O)N2CC[C@@H]3[C@H](CO)Nc4ccc(C5=CCCCC5)cc4[C@@H]32)c1 | 8.73% [at 10 µM] |
| Cc1nc(CCNC(=O)[C@H]2CCCN2S(=O)(=O)c2cccs2)cs1 | 7.39% [at 0.16 µM] |
| O=C(NCCCN1CCC(N2CCCCC2)CC1)c1nnc2ccc(-c3ccccc3)nn12 | 16.2% [at 0.16 µM] |
| Cc1cccc(C(=O)N2CCC3(CC2)Nc2ccc(C)c(C)c2-n2cccc23)c1 | 11.2% [at 0.68 µM] |
| Cc1oc(-c2ccccc2)nc1Cn1nnc(-c2nc(-c3ccc4c(c3)OCO4)no2)c1C | 8.48% [at 10 µM] |
| O=S(=O)(Cc1ccccc1)N1CC2CN(Cc3cccc(Cl)c3)CC2C1 (configuration not stated) | 9.94% |
| COc1ccc(-c2nc(NCC3CCN(Cc4cccc(C)c4)CC3)c3ccccc3n2)cc1 | -18.6% [at 2.6 µM] |
| COc1ccc(-c2nc(NCC3CCN(Cc4cccc(Cl)c4)CC3)c3ccccc3n2)cc1 | -31.6% [at 10 µM] |
| COc1cccc(CN2CCc3nc(SCc4nc(-c5ccccc5)oc4C)[nH]c(=O)c3C2)c1 | 24.2% [at 2.6 µM] |
| COc1cccc(CNC(=O)N2CCc3nc(-c4ccccc4)sc3C2)c1 | -15% [at 5 µM] |
| COCCC(=O)c1cc2c(s1)CCN2Cc1cccnc1 | 26.4% |
| Cc1ccccc1S(=O)(=O)N1CCCCN2[C@H](CO)[C@H](c3ccc(C#CCN(C)C)cc3)[C@H]2C1 | 23.7% |
| Cc1ccccc1S(=O)(=O)N1CCCCN2[C@H](CO)[C@H](c3ccc(C#CCN(C)C)cc3)[C@@H]2C1 | -17.9% |
| Cc1cccc(N2CCN(c3nc(-c4ccc(Cl)cc4)nc4ccccc34)CC2)c1C | 10.6% |
| c1cc(-c2nccn2CCn2ccnc2)ccn1 | 11.4% |
| COc1cccc(CNc2nc(-c3ccc(Cl)cc3)nc3ccccc23)c1 | -22% [at 1.35 µM] |
| OC[C@@H]1Nc2ccc(-c3cccc(F)c3)cc2[C@H]2[C@@H]1CCN2Cc1ccc(F)cc1 | 42.2% [at 10 µM] |
| O=S(=O)(c1cccc(F)c1)N1CC[C@@H]2[C@H]1c1cc(Br)ccc1N[C@@H]2CO | 35.2% [at 10 µM] |
| Cc1ccc(-c2csc(-c3cccn3CC(=O)N3CCC4(CC3)OCCO4)n2)cc1 | 11.8% [at 5 µM] |
